TMEM16A inh = TMEM16A chloride channel inhibitors, primary screen, cell-based, HTS. HEK293 TMEM16A/YFP iodide influx fluorescence, ionomycin. 310,000 tested, 1.2% active. Anoctamin-1 (Mus musculus), Q8BHY3. normalized B-score (activity score, 25-100; higher = stronger inhibition) at 10 µM;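 active means ratio plate-corrected score three or more library SD toward inhibition, starting fluorescence score within five deviations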;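 further: score derived from kinetic fluorescence span divided by baseline fluorescence per well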
Target sequence (Q8BHY3 whole entry, looked up): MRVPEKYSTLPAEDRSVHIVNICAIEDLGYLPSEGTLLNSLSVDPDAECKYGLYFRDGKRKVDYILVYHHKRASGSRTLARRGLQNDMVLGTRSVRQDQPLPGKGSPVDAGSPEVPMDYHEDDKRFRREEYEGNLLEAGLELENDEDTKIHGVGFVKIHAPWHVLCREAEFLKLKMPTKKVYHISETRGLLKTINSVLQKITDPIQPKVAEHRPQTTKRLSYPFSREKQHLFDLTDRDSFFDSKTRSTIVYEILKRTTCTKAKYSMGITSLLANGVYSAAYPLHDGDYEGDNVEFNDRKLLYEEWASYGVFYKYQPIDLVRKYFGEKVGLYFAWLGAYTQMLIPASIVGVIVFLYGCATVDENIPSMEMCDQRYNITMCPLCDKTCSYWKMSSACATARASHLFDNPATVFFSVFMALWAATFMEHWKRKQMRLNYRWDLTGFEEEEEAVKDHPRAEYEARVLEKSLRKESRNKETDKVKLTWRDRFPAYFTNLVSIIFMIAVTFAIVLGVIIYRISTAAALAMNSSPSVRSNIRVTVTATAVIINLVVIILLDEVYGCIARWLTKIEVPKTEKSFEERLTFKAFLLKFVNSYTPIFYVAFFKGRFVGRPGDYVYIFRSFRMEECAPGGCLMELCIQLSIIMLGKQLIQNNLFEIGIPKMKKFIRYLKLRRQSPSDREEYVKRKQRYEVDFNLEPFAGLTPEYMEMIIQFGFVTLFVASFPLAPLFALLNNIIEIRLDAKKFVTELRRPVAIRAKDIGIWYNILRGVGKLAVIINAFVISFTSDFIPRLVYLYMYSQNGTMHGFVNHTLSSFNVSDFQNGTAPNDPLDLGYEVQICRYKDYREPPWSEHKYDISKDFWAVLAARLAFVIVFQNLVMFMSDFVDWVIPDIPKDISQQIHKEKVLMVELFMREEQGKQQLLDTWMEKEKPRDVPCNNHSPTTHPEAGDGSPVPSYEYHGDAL
FID counter = compounds displacing fluorescent DNA intercalator, primary screen, artefact control for HCV NS3 helicase inhibitor project, biochemical, FID fluorescence; DNA fluorescent intercalator displacement; inhibition, % at 7.9 µM; 290,000 tested, 0.17% active; AID 1845, 2009; in the data active means inhibition above about 37%;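 further: 0% = vehicle and 100% = reference compound; higher means more ethidium bromide displaced from hairpin DNA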
PP5 primary = PP5 phosphatase inhibitors, primary screen, biochemical, fluorescence; Serine/threonine-protein phosphatase 5 (Homo sapiens), P53041; 320,000 tested, 0.18% active; inhibition, % at 6.7 µM; purified PP5c, OMFP substrate fluorescence; AID 1987, 2009;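 active means inhibition above the campaign's mean inhibition across all tested compounds plus 3 SD, cut at about 9.5% in these data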;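 further: 0% = DMSO only and 100% = 100 µM cantharidin control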
ANO1 activ = TMEM16A chloride channel activators or potentiators, primary screen, cell-based, HTS. HEK293 TMEM16A/YFP-H148Q/I152L, iodide quench fluorescence; stronger effect = lower value. 340,000 tested, 0.3% active. B-score at 10 µM. AID 623877, 2012;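 active means fluorescence-ratio B-score plate-corrected deviation score at least 3 library SD below zero, with starting fluorescence score within 5 deviations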;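 further: channel opened by trigger with iodide after compound preincubation; score built on the fluorescence ratio of max minus min over baseline; more negative score means more quench and so TMEM16A activation or potentiation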
PP1 counter = PP1-alpha phosphatase inhibitors, primary screen, counter-screen for PP5 inhibitor project, biochemical, fluorescence, OMFP substrate, single point; Serine/threonine-protein phosphatase PP1-alpha catalytic subunit (Homo sapiens), P62136; purified PP1alpha; inhibition, % at 6.7 µM; 320,000 tested, 0.9% active;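 active means inhibition above the mean inhibition of all tested compounds plus 3 SD, computed separately for each screening campaign, cut at about 15% in these data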
PREPL inh = PREPL enzyme inhibitors, primary screen, biochemical, fluorescence polarization. 320,000 tested, 0.68% active. AID 2751, 2010. Prolyl endopeptidase-like (Homo sapiens), Q4J6C6. inhibition, % at 5.96 µM. recombinant PREPL, fluorescence polarization activity-based probe; in the data active means inhibition above about 43%;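 further: 0% = enzyme with DMSO and 100% = wells lacking enzyme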
Numbers without * were called inactive; i = inactive; / = not tested or not shown; + = active, no number. Most compounds without a hit are left out; they make up all but 2.7% or so of the library.

SMILES | TMEM16A inh | FID counter | PP5 primary | ANO1 activ | PP1 counter | PREPL inh
CC(C)(C)NC(=O)C(OC(=O)c1cccs1)c1ccc(F)cc1 (stereo unspecified) | i | -12 | 1 | i | -1 | -6
COc1ccc(CCCC(=O)N/N=C/c2cccc(OC)c2O)cc1C | i | -22 | 0 | i | 17* | -6
Cn1cc(Br)c(C(=O)NC(=S)Nc2ccc(S(N)(=O)=O)cc2)n1 | i | -8 | 1 | -6.4* | 1 | 7
CNC(=O)c1ccc(-c2sc3nc(N4CCOCC4)c4c(c3c2N)CC(C)(C)OC4)o1 | i | -9 | 3 | i | 2 | 14
O=C(Nc1cccc(C(F)(F)F)c1)C1CC(=O)N(CCc2ccccc2)C1 (stereo unspecified) | / | / | 2 | i | -1 | -8
COc1cc(C(F)(F)F)c(C(=O)NCc2cccc(Cl)c2)cn1 | i | -6 | -1 | i | 3 | 13
CCOc1ccccc1NC(=O)C(OC(=O)c1ccc(O)cc1)c1ccccc1 (stereo unspecified) | 25* | -13 | 1 | i | 2 | -6
CC(N)C(=O)NC(CO)C(O)C(N)C=O (stereo unspecified) | / | / | / | i | / | /
Cc1nc2ccc(N=NC3=C(O)CC(C)(C)CC3=O)cc2s1 | i | -19 | 2 | i | -3 | 7
COc1ccc(CNC(=O)COC(=O)c2ccc(S(=O)(=O)N3CCCCC3)cc2)cc1 | / | / | / | i | / | 8
O=C(CCc1nc2sc3c(c2c(=O)[nH]1)CCCC3)Nc1ccccc1Cl | i | / | -1 | i | 16* | -28
CCN1CCN(CCCNC(=O)C2CCN(c3nnc(-n4cccc4)s3)CC2)CC1 | i | 8 | -3 | i | 2 | 3
O=S(=O)(NC1CCCCC1N1CCN(c2ccc(F)cc2)CC1)c1ccc(Cl)cc1 (stereo unspecified) | i | 22 | 1 | -34* | -1 | -59
O=C(/C=C/c1ccccc1)c1cc(Br)ccc(=O)c1O | 100* | -20 | 2 | i | 17* | 11
C=C(C)Cn1c(=O)c2c(nc3n2CCCN3Cc2ccccc2)n(C)c1=O | i | -37 | 2 | i | -3 | 21
CCc1cc2c(N3CCN(c4ccccc4)CC3)ncnc2s1 | 25* | -19 | 6 | i | -1 | 18
O=C(Cc1cn2ccsc2n1)NCCc1ccc(F)cc1 | i | -6 | -1 | -49* | 0 | 6
Cn1cnc2ncnc(Oc3ccc(Br)cc3)c21 | / | / | / | i | / | /
CCOC(=O)c1sc(-c2ccc(C(F)(F)F)cc2)nc1O | i | -13 | -1 | i | 17* | 0
COc1cc2c(cc1OC)CN(C(=O)COc1ccccc1[N+](=O)[O-])CC2 | 100* | -21 | 1 | i | 1 | 10
O=C(COc1cccc2ccccc12)Nc1cc(Cl)ccc1C(=O)O | 100* | -8 | 2 | i | 6 | 0
CCOC(=O)C1=C(CSc2nc3c(cc2C#N)CCC3)OC(N)=C(C#N)C1c1ccccc1 (stereo unspecified) | i | -13 | 5 | i | 1 | 4
CC12CCC(C(=NO)C1=O)C2(C)C (stereo unspecified) | / | / | / | i | / | /
CCN(CC)c1ccc2c(-c3ccc(S(=O)(=O)O)cc3S(=O)(=O)[O-])c3ccc(=[N+](CC)CC)cc-3oc2c1 | i | / | -15 | i | -23 | +
CC(=O)c1cccc(Nc2nc(-c3ccccc3)nc3ccccc23)c1 | i | -2 | 2 | i | 0 | -6
SMILES | TMEM16A inh | FID counter | PP5 primary | ANO1 activ | PP1 counter | PREPL inh
Brc1ccc2c(c1)OCCOCCOc1cc(Br)ccc1OCCOCCOCCO2 | 100* | -26 | 5 | i | 0 | 6
Cn1c(N)c(N=O)c(=O)n(C)c1=S | / | / | / | i | / | /
O=C(NC(Nc1ncc(S(=O)(=O)c2ccc([N+](=O)[O-])cc2)s1)(C(F)(F)F)C(F)(F)F)c1ccc(Cl)cc1 | 100* | 6 | 3 | i | 8 | 11
O=C1/C(=C/c2ccc(O)cc2)SC(=S)N1CC1CCCO1 (stereo unspecified) | i | 8 | 0 | -5.1* | -3 | -45
CCN(CC)CCNC(=S)Nc1ccc2nc(N3CCN(CC)CC3)cc(C)c2c1 | i | 39* | 1 | i | -3 | 8
COc1ccccc1-c1nc(COc2ccc(Cl)cc2Cl)no1 | i | -1 | 3 | i | -5 | -13
Cn1cncc1C#Cc1ccc2cc(C(C)(C)O)oc(=O)c2c1 | / | / | 1 | -11* | -2 | 2
O=C(Nc1ccc(F)cc1)c1ccc2c(=O)n3c(nc2c1)CCCCC3 | 25* | -14 | 1 | i | -1 | -3
COc1ccc(N2C(=NC(=O)C3CC3)SC3CS(=O)(=O)CC32)cc1Cl (stereo unspecified) | i | -7 | 2 | i | 2 | -7
Cc1sc2c(=O)n3c(nc2c1C(=O)NC1CCCCC1)CCCCC3 | i | -2 | -2 | i | -2 | -6
O=C(O)c1ccc(CSc2nc(-c3ccc(Cl)cc3)cc(C(F)(F)F)n2)cc1 | i | -6 | 4 | i | 17* | -7
O=C(COc1ccc(-n2ccnc2)cc1)Nc1cccc(Cl)c1 | 25* | -2 | 1 | i | -1 | -6
CCOC(=O)C1C(=O)C=C(/C=C/c2ccc(N(C)C)cc2)CC1c1ccccc1 (stereo unspecified) | i | 1 | 3 | i | -8 | 9
CCCCc1cc(=O)oc2cc(OCc3cc(OC)c(OC)c(OC)c3)c(Cl)cc12 | i | 1 | -2 | -4.9* | -3 | 6
O=C(C1CCC1)N1CCN(c2ccnc3cc(Cl)ccc23)CC1 | i | -12 | 0 | i | 2 | -4
Clc1ccc2c(SCC3CO3)c3ccccc3nc2c1 (stereo unspecified) | / | / | / | i | / | /
Cc1cc(NCCCN2CCOCC2)n2ncc(-c3ccccc3)c2n1 | i | 25 | 3 | i | -1 | 12
Cc1cc(C(=O)CSc2nnc(-c3cccc(F)c3)n2N)c(C)n1Cc1ccc2c(c1)OCO2 | 100* | -13 | 4 | i | 10 | -11
NC(=Nc1ccccc1)Nc1ccccc1 | i | -4 | 1 | -14* | 1 | -4
CCOC(=O)c1c(C)[nH]c(C(=O)CSc2nnc(Nc3ccccc3F)s2)c1C | i | -2 | 3 | i | 17* | -26
Cc1cccc(NC(=S)N(Cc2ccc(Br)cc2)Cc2ccc(C(=O)O)cc2)c1 | i | -31 | 3 | i | 3 | 2

Assay outcomes from PubChem BioAssay.
